The results in this text go back to PubChem BioAssay.

Molecules are shown by their SMILES.

The test system of assay [1] is Human papillomavirus type 1a protein E7 (residues 44-93). As to the kind of experiment: small molecules binding HPV E7 44-93 – biochemical, small-molecule microarray, residues 44-93, 635 nm fluorescence, primary screen (AID 1108).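 Further: E7 fragment applied at 1 µg/mL in TBST for 1 h at 4 C; score combines spot fluorescence with its signal to noise ratio.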 The conditions noted are these: fluorescence 635 nm, higher = more signal.
Assay [2] can be described thus: hepatitis C replication reporter changes, two-sided – Huh7 cells, luciferase reporter, HCV replication inhibitor project, primary screen (AID 1109).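 Further: huh7 hepatoma cells harbouring a luciferase neomycin HCV replicon reporter; luciferase luminescence as measure of HCV replicon replication; test concentration not given here.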 The following applies: Huh7 HCV replicon luciferase reporter, 48 h; higher = more signal. (In a reporter assay the amount or activity of a reporter protein is the signal.)
Assay [3] addresses Left-right determination factor 2 (Homo sapiens) (UniProt O00292). As to the kind of experiment: small molecules binding LEFTY2 protein – biochemical, small-molecule microarray, 635 nm fluorescence scan, primary screen (AID 1110). The conditions noted are these: higher = more signal.
The target of assay [4] is Calmodulin-1 (Homo sapiens) (UniProt P0DP23). As to the kind of experiment: small molecules binding calmodulin-1 with EGTA – biochemical, small-molecule microarray, Cy5-labelled CALM1, profiling panel (AID 1111).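 Further: labelled calmodulin applied in Tris saline Tween buffer holding calcium plus EGTA and DTT.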 The following applies: Cy5-CALM1 binding fluorescence, higher = more signal.
Assay [5] shares this target. As to the kind of experiment: small molecules binding Ca-loaded calmodulin-1 – biochemical, small-molecule microarray, Cy5-labelled CALM1, plus calcium, artefact control for SMM control-protein annotation, profiling panel (AID 1112).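 Further: score merges spot fluorescence with signal to noise from triplicate slides.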 The conditions noted are these: Cy5-CALM1 binding fluorescence, higher = more signal.
Assay [6] is described as follows: probe aWnt5a binding to arrayed compounds – biochemical, biotinylated probe, 635/667 nm fluorescence, primary screen (AID 1113).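 Further: score merges 667 nm fluorescence intensity with signal-to-noise per printed feature.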 The conditions noted are these: small-molecule microarray, higher = more signal.
Assay [7] can be described thus: probe aShh binding to arrayed compounds – biochemical, biotinylated probe, 635/667 nm fluorescence, primary screen (AID 1114).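 Further: probe is biotin-labelled aShh protein from a stem cell growth factor screen; measures binding of labelled protein to compounds printed on the slide; score merges feature fluorescence at 667 nm with signal-to-noise.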 The conditions noted are these: small-molecule microarray, higher = more signal.
A short description of assay [8]: probe aNog binding to arrayed compounds – biochemical, biotinylated probe, 635/667 nm fluorescence, primary screen (AID 1115).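 Further: probe is biotinylated aNog protein used at 0.15 µg/mL for 1 h at 4 C; z-score combines 667 nm fluorescence of each spot with its signal to noise.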 The following applies: small-molecule microarray, higher = more signal.
The target of assay [9] is Torsin-1A-interacting protein 1 (Homo sapiens) (UniProt Q5JTV8). As to the kind of experiment: compound microarray binding of lysate hLAP1 – cell lysate, small-molecule microarray, COS7 lysate, 635/667 nm fluorescence, primary screen (AID 1116). The conditions noted are these: 635 nm fluorescence, higher = more signal.
For assay [10], the target named is Alpha-bungarotoxin (Bungarus multicinctus) (UniProt P60615). As to the kind of experiment: compounds binding labelled alpha-BTX control protein – biochemical, small-molecule microarray, Alexa647 label, 635/667 nm fluorescence, artefact control for SMM control protein annotation, profiling panel (AID 1117). The conditions noted are these: alpha-BTX-A647 binding fluorescence, higher = more signal.
Alpha-bungarotoxin (Bungarus multicinctus), sequence (P60615 whole entry, looked up): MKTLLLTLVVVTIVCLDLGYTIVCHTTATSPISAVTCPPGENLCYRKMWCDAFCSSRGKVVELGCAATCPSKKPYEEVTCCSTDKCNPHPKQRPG

Torsin-1A-interacting protein 1 (Homo sapiens), sequence (Q5JTV8 whole entry, looked up): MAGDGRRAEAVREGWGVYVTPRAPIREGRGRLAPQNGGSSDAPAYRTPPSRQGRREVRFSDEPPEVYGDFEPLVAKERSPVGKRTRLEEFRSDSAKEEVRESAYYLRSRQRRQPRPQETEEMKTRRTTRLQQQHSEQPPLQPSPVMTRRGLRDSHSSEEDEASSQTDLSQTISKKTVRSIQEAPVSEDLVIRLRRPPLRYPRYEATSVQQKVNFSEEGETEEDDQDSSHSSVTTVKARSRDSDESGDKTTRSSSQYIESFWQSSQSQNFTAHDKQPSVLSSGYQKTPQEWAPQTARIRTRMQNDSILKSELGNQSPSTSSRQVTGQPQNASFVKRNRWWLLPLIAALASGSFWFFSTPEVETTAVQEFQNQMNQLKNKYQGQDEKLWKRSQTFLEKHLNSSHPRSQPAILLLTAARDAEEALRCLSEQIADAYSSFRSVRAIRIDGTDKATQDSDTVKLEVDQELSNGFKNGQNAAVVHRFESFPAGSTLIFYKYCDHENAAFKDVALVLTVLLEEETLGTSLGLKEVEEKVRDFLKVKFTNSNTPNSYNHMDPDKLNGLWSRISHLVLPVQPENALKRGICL
Left-right determination factor 2 (Homo sapiens), sequence (O00292 whole entry, looked up): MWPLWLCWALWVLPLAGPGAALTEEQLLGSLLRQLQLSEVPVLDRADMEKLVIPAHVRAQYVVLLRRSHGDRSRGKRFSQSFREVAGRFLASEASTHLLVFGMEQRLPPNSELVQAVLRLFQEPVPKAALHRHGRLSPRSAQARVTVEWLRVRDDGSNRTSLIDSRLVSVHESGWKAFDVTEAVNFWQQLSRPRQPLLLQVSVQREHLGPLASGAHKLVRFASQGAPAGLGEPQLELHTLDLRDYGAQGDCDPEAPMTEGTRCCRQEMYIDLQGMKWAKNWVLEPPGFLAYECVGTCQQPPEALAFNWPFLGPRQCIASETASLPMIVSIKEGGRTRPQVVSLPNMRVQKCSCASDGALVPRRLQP

As to `C=C(C)[C@@H]1CC=C(C(O)C2C=CC3C(=O)N(C)C(=O)C3N2Nc2ccccc2)CC1` (stereo not given in full), the composite z-score in assay [1] is 1.35; in assay [3] it was 0.658; in assay [4], -0.27; in [5], -0.74; in [6], 0.0004; in assay [7] it was -0.142. Moreover, the composite z-score is -0.144 in assay [8], 0.296 in [9] and 0.429 in [10]. This compound gave a z-score in assay [2] of -0.626.
Consider `CCCC=C(CCC)[C@@H](NC(=O)c1cccs1)c1ccc(C(F)(F)F)cc1`, for which the composite z-score in [1] was 1.17; in assay [3] it was 1.16; in [4], 1.48; in assay [5], 0.522; in assay [6] it was 0.0546; in assay [7], 0.336. The composite z-score in assay [8] came to 1.15; in [9] it was 1.27; in assay [10] it was 0.734. In addition, in assay [2], the z-score is -0.668.
Turning to `Oc1ccc2cc[n+](Cc3sc4ccccc4c3Cl)cc2c1`, the composite z-score was -0.317 in assay [1]; 0.0344 in [3]; -0.481 in assay [4]; -0.683 in [5]; -0.124 in assay [6]; 0.318 in assay [7]. In addition, the values for the composite z-score in assay [8], in assay [9] and in assay [10] were -0.29, 1.22 and 1.02, respectively. The same compound registered a z-score in [2] of 0.514.
As for `C=C(COC)/C(=C/C[C@@H](OC(C)=O)c1ccc(OCCO)cc1)c1cnc2ccccc2c1`, the composite z-score in [1] was 0.487; in assay [3], 0.989; in assay [4] it was 0.263; in assay [5], -0.731; in assay [6], -0.0761; in assay [7], 0.0557. The figures for the composite z-score in assay [8], in [9] and in assay [10] were -0.1, 0.174 and 1.63, respectively. In assay [2], this compound yielded a z-score of -1.19.
`COC(=O)C(CC#Cc1ccc2c(c1)[C@]1(C(=O)N2)[C@H](c2ccc(OCCO)cc2)N2[C@H](c3ccccc3)[C@H](c3ccccc3)OC(=O)[C@H]2[C@@H]1C(=O)Nc1nc2ccccc2s1)C(=O)OC`: the composite z-score in assay [1] is 1.4; in [3], 0.582; in assay [4], 1.55; in [5], 0.489; in [6] it was -0.0195; in [7], -0.0119. For the same compound, the composite z-score in assay [8] is -0.267; in [9], 1.03; in assay [10], 1.11. Moreover, the z-score in assay [2] was -1.65.
As to `CN(C)CCCC[C@@H]1NC(=O)[C@@H]2C[C@H](C(=O)NCCCCCCN)[C@H](c3cccc(OCCO)c3)N2C1=O`, the composite z-score in assay [1] is 1.29; in assay [3] it was 0.45; in [4], 1.23; in assay [5], 0.827; in [6], -0.0455; in assay [7] it was 0.876. Moreover, the composite z-score is 1.13 in assay [8], 2.88 in assay [9] and 2.63 in assay [10]. In assay [2], this compound returned a z-score of 0.484.
Consider `[N-]=[N+]=NCc1ccccc1C[C@]1(C(N)=O)COC(c2ccc(OCCCO)cc2)=N1`, for which the composite z-score in assay [1] is 0.202; in assay [3], -0.993; in assay [4], 2.01; in assay [5], 1.2; in [6], -0.0286; in [7], -0.0441. Also, the composite z-score is -0.169 in assay [8], 2.59 in assay [9] and 1.58 in assay [10]. The compound further gave a z-score in assay [2] of -0.17.
Take `CN1C(=O)C2C=CC(C(O)C#Cc3ccccc3)N(N3CCCCC3)C2C1=O` (stereo not given): the composite z-score in assay [1] is -1.16; in [3], 0.414; in assay [4], 1.19; in [5], 0.657; in assay [6], 0.234; in assay [7], 0.668. Besides, the composite z-score in [8] came to 0.564; in assay [9] it was 0.494; in [10] it was 1.04. Moreover, the z-score in [2] is -0.451.
On to `COCCCNC(=O)[C@]1(CCC(=O)OC(C)(C)C)N=C(c2ccc(OCCCO)cc2)O[C@@H]1c1ccccc1CN=[N+]=[N-]`, for which the composite z-score is 1.31 in [1]; 0.254 in assay [3]; 1.38 in assay [4]; 0.282 in [5]; 0.45 in assay [6]; 0.147 in assay [7]. Besides, the values for the composite z-score in assay [8], in assay [9] and in assay [10] were 2.04, 1.29 and 0.312, respectively. In [2], this compound showed a z-score of -1.74.
Turning to `CN1C(=O)C2C=CC(C(O)C3CC=CCC3)N(N(c3ccccc3)c3ccccc3)C2C1=O` (stereo not given), the composite z-score in [1] is -1.02; in assay [3] it was 0.411; in assay [4], -0.549; in [5] it was -0.75; in [6] it was 0.027; in [7] it was -0.0322. In addition, the results for the composite z-score in [8], in assay [9] and in assay [10] were -0.0446, 0.533 and 0.141, respectively. Further, the z-score in [2] is -0.155.
Regarding `Cc1ccc(S[C@]2(C(=O)O)CC(=O)N(C(C)C)[C@@H]2c2ccc(CO)cc2I)cc1`, the composite z-score in [1] is 0.506; in [3], -0.195; in assay [4], 1.75; in [5], 0.845; in assay [6] it was 0.0611; in assay [7], 0.111. The composite z-score turned out to be 1.65 in [8], 0.836 in assay [9] and 1.18 in assay [10]. For the same compound, the z-score in [2] is -1.31.
Turning to `O=C(CS)NCCCCCCNC(=O)[C@@H]1C[C@@H]2C(=O)N[C@@H](Cc3ccccc3)C(=O)N2[C@@H]1c1cccc(OCCO)c1`, the composite z-score came to 1.39 in [1]; 0.934 in assay [3]; 0.309 in [4]; 0.414 in [5]; 0.0102 in [6]; 0.265 in [7]. For the same compound, the composite z-score in assay [8] stood at 0.0637; in assay [9], 0.585; in [10], 1.2. In assay [2], this compound registered a z-score of -0.698.
On to `CC(C)C(O)C1C=CC2C(=O)N(c3ccccc3)C(=O)C2N1Nc1ccc([N+](=O)[O-])cc1` (stereo not given), for which the composite z-score in assay [1] is 1.2; in assay [3], -0.217; in assay [4] it was 0.594; in assay [5], 0.308; in assay [6] it was 0.261; in [7] it was 0.0358. In addition, the composite z-score in assay [8] was determined as 0.202; in assay [9] it was 1.34; in [10] it was 0.801. This compound also registered a z-score in assay [2] of 0.285.
On to `Cc1nc2cc(Br)ccc2c(=O)o1`, for which the composite z-score is 0.686 in [1]; 0.4 in [3]; 0.66 in [4]; 0.202 in assay [5]; -0.198 in assay [6]; -0.481 in [7]. The figures for the composite z-score in assay [8], in assay [9] and in [10] were -0.483, 0.197 and 0.206, respectively. The z-score in assay [2] is -0.569.
